We go through twelve compounds from PubChem BioAssay (NCATS).

Assay [1] deals with DNA repair nuclease/redox regulator APEX1 (Homo sapiens) (UniProt P27695). In words: qHTS Validation Assay for Inhibitors of the Human Apurinic/apyrimidinic Endonuclease 1 (APE1) (AID 1705;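 further: TAMRA fluorescence gain over two minutes as APE1 cuts a quenched THF abasic duplex; series mostly up to about 57 µM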). In a few lines:
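qHTS, 1536-well. APE1 + cpd 15 min RT → 50 nM TAMRA/BHQ-2 THF-abasic dsDNA substrate → kinetic fluorescence, 3 reads/60 s; delta(read3−read1) = reaction progress. No-enzyme buffer = negative control.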
In general terms: Quantitative high-throughput screening tests each substance at several concentrations.

A short description of assay [2]: Counterscreen for APE1 Inhibitors: Fluorescent Dye Displacement Validation Assay (AID 1707). In a few lines: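 Compounds are scored by their ability to displace Thiazole Orange (250 nM) from a 50 nM TAMRA-tagged duplex bearing a tetrahydrofuran abasic site. Buffer is 50 mM Tris-HCl pH7.5, 50mM NaCl, 2 mM MgCl2, 0.01% Tween-20.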
The nature of assay [3]: qHTS for differential inhibitors of proliferation of Plasmodium falciparum line 7G8 (AID 1815).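 Further: parasite growth measured after three days of incubation.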 Further: potency means the concentration at half of the fitted maximal effect.
Assay [4] is described as follows: qHTS for differential inhibitors of proliferation of Plasmodium falciparum line GB4 (AID 1816).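 Further: parasite growth measured after 72 h incubation.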 Further: potency means the concentration at half of the fitted maximal effect. As to conditions: Potency: Plasmodium falciparum GB4 proliferation inhibition.
Assay [5] can be described thus: qHTS for differential inhibitors of proliferation of Plasmodium falciparum line D10 (AID 1877).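 Further: parasites grown with compound for 72 h before DNA staining.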 Further: potency means the concentration at half of the fitted maximal effect.
Assay [6] can be described thus: qHTS for differential inhibitors of proliferation of Plasmodium falciparum line Dd2 (AID 1882). Further: nearly all actives have a fitted effect of over 65% in size. Further: potency means the concentration at half of the fitted maximal effect. As to conditions: Potency: Plasmodium falciparum Dd2 proliferation inhibition. In a few lines: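 SYBR Green I DNA fluorescence read-out, ex 485/em 535 nm. Signals were normalized to 0.29 uM artemisinin and DMSO wells, then corrected using vehicle-only plates flanking each stack. Parasite growth ran 72 h in erythrocytes before lysis.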

Assay [7] can be described thus: qHTS for differential inhibitors of proliferation of Plasmodium falciparum line W2 (AID 1883).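 Further: parasites grown with compound for 72 h before lysis and staining.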 Further: potency means the concentration at half of the fitted maximal effect. As to conditions: Potency: Plasmodium falciparum W2 proliferation inhibition.
Assay [8] is described as follows: qHTS for differential inhibitors of proliferation of Plasmodium falciparum line HB3 (AID 1886).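 Further: parasites grown with compound for 72 h before SYBR Green readout.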 Further: potency means the concentration at half of the fitted maximal effect. The conditions noted are these: Potency: Plasmodium falciparum HB3 proliferation inhibition.
Assay [9] in a line: qHTS Assay for Modulators of Human Peripheral Myelin Protein 22 (PMP22) Expression/Activity (AID 1967; active means well fitted curve in the direction sought with a large enough effect in the signal ratio; the % refers to the signal ratio). In a few lines: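 Luminescence ratio of Pmp22 promoter-driven green luciferase to EF-alpha-driven red luciferase, in engineered mouse MSC80 Schwann cells, served as read-out. Compounds were incubated 24h; untreated cells defined 0% Activity; curves were classified by r2, magnitude and activity.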

Assay [10] has as its target Ferritin light chain (Equus caballus) (UniProt P02791). In words: qHTS Validation Assay for Identification of Novel General Anesthetics (AID 2323). Further: series mostly up to about 77 µM. The method, boiled down: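 Fluorescence at 535 nm (excitation 380 nm) reported loss of 1-AMA binding to horse-spleen apoferritin (10 uM) in PBS with 50% saturated 1-aminoanthracene, after 10 min room-temperature incubation with compound; values from Hill fits of normalized response.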

Assay [11] addresses ATP-dependent DNA helicase Q1 (Homo sapiens) (UniProt P46063). In words: qHTS Validation Assay for Inhibitors of RecQ-Like Dna Helicase 1 (RECQ1) (AID 2353). In a few lines: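 50 nM RECQ1T1 preincubated 15 min with compound in Tris pH 8.0 buffer with MgCl2, DTT, Tween-20 and 2.5 ug/ml poly(dI-dC); started with 200 nM TAMRA/BHQ-2 forked duplex and 2 mM ATP. Unwinding read as fluorescence (525/598 nm), two reads 2 h apart.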

Assay [12] concerns the target RecQ-like DNA helicase BLM (Homo sapiens) (UniProt P54132). In words: qHTS Validation Assay for Inhibitors of Bloom's syndrome helicase (BLM) (AID 2364). In a few lines: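 50 nM BLM preincubated 15 min at room temperature with compound in pH 8.0 Tris buffer containing 2.5 ug/ml poly(dI-dC); started with 200 nM TAMRA/BHQ-2 forked duplex and 2 mM ATP (final). Unwinding read as TAMRA fluorescence increase, two reads 2 h apart.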

Assay [13] can be described thus: Cytometric Cell-Based qHTS for Inhibitors of the mTORC1 Signaling Pathway in MEF (Tsc2-/-, p53-/-) Cells (AID 2660).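 Further: percent of cells above a phospho-rpS6 to PI ratio cutoff in each well; series mostly up to about 38 µM.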 The method, boiled down: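 Immunofluorescence qHTS of rpS6 Ser235/236 phosphorylation: MEFs (Tsc2-/-, p53-/-) treated 24 h, 37 C, in DMEM + 10% FBS. Alexa-488 signal normalized to PI count, referenced to rapamycin (7.5 nM) and DMSO; PI cell number recorded for viability.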

The nature of assay [14]: High Content Imaging Cell-Based qHTS for Inhibitors of the mTORC1 Signaling Pathway in MEF (Tsc2-/-, p53-/-) Cells (AID 2666).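 Further: percent of cells scored positive for phospho-rpS6 Ser235/236 immunostaining by imaging.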 In a few lines:
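Phospho-rpS6 (Ser235/236) immunofluorescence, normalized and scored as % positive cells using rapamycin and DMSO controls, was read in empty-vector Tsc2-/-, p53-/- MEFs after 24 h compound exposure at 37 C; propidium iodide counted cells.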

The nature of assay [15]: High Content Imaging Cell-Based qHTS for Inhibitors of the mTORC1 Signaling Pathway in MEF Cells (AID 2667).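 Further: Tsc2-/- p53-/- MEFs stably re-expressing wild-type Tsc2 exposed 24 h; series mostly up to about 38 µM.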 In a few lines:
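WT MEFs (Tsc2-/-, p53-/- re-expressing Tsc2), in DMEM + 10% FBS, were treated with compound for 24 h at 37 C. Cells were then fixed and stained for phospho-rpS6 Ser235/236 with propidium iodide as cell count. Values are % positive cells, with thresholds set against rapamycin-treated cells.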

Assay [16] can be described thus: qHTS for differential inhibitors of proliferation of Plasmodium falciparum line 3D7 (AID 1876). Further: potency means the concentration at half of the fitted maximal effect.

Inconclusive results are not listed. The source made the active and inactive calls. Unless noted, the call rests on the fitted dose curve; in most records, active means well fitted curve in the direction sought with a large enough effect; inconclusive means small, poorly fitted or top-dose-only effect, or another doubt; inactive means no such curve, though single readings can be large; an effect the other way counts as inactive or inconclusive.

Sequence of RecQ-like DNA helicase BLM (Homo sapiens) (P54132 whole entry, looked up): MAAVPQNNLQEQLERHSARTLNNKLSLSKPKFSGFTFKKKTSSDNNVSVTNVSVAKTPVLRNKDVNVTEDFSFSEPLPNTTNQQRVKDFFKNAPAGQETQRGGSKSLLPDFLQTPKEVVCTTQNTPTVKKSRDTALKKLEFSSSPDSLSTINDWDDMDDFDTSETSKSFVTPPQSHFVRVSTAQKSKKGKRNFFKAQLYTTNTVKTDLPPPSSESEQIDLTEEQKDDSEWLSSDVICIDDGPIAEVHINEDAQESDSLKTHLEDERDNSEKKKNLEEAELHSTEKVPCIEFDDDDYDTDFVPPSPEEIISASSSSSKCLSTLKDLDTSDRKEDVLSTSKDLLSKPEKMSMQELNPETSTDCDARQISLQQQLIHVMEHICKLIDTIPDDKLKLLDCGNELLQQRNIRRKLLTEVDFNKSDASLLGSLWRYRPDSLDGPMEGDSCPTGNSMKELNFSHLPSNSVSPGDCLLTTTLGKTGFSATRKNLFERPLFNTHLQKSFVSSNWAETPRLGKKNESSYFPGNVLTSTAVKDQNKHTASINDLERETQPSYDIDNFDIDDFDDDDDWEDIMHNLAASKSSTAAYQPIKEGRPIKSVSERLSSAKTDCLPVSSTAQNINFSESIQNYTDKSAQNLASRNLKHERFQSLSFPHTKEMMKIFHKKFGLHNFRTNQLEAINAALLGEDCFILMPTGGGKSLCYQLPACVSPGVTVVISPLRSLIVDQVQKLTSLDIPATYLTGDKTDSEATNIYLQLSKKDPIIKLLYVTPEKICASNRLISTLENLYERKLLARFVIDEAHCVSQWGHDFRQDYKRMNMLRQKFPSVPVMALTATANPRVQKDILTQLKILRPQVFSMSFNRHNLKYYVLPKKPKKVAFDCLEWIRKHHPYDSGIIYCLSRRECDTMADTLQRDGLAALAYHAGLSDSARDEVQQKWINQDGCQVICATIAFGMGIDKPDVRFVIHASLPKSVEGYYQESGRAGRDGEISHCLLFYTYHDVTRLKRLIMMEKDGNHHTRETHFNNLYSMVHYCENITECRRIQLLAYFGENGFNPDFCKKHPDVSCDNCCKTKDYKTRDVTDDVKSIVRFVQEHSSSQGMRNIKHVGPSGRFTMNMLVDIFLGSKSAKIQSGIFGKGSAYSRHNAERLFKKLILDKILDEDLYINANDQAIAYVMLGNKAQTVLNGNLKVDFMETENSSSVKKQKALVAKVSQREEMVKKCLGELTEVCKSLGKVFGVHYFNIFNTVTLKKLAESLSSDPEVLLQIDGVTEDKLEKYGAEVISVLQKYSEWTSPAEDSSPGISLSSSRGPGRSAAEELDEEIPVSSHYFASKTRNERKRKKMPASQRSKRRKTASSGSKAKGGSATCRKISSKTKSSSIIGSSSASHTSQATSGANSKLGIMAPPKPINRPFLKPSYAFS
Sequence of ATP-dependent DNA helicase Q1 (Homo sapiens) (P46063 whole entry, looked up): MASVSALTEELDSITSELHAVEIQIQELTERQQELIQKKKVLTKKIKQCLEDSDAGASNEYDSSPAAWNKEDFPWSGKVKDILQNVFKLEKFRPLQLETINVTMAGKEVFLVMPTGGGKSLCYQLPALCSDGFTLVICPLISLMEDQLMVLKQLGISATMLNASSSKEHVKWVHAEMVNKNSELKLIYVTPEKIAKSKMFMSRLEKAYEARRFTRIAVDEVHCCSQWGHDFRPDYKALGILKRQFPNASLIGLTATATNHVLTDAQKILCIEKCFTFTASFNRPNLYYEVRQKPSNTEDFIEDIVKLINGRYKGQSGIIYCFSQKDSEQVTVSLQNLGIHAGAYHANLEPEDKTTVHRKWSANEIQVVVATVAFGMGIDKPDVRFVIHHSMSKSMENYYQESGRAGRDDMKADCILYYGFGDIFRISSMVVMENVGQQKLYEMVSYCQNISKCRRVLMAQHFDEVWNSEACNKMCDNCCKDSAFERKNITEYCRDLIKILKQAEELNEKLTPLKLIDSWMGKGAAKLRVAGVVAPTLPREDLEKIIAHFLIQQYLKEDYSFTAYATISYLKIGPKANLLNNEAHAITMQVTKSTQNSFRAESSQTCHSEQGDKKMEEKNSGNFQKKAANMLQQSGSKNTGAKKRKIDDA
Sequence of Ferritin light chain (Equus caballus) (P02791 2-175 limits assumed): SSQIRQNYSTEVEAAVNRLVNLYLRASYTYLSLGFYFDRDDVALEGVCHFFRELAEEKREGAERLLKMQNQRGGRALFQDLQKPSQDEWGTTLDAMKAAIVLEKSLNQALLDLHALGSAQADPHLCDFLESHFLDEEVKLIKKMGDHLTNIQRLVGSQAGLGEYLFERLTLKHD
Sequence of DNA repair nuclease/redox regulator APEX1 (Homo sapiens) (P27695 whole entry, looked up): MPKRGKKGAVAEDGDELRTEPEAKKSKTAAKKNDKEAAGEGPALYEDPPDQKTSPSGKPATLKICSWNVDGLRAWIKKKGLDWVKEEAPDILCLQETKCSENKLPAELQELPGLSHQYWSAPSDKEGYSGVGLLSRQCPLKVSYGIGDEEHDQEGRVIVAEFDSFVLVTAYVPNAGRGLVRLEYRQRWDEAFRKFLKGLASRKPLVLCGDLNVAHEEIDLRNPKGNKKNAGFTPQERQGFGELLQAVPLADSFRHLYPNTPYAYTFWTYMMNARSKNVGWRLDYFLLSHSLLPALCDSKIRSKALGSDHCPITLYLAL

In the case of `NCCSSCCN`, the Potency entry in assay [1], in assay [2], in assay [3], in assay [4], in assay [5] and in assay [6] was “inactive” in each case. The Potency entry in [7], in [8], in assay [10], in assay [11], in assay [12] and in assay [14] was “inactive” throughout. Besides, the Potency entry in assay [15] is “inactive”. Further, the call in assay [9] and in assay [13] was inactive.

`Cc1cc(NC(=O)Nc2ccc3c(ccn3C)c2)sn1`: the Potency entry in assay [1], in assay [2], in assay [6], in assay [10], in assay [11] and in assay [14] was “inactive” throughout. Moreover, the Potency result in [15] was “inactive”. In addition, the results for the Potency in assay [3], in assay [7] and in [8] were 7.94 µM (active), 7.94 µM (active) and 12.6 µM (active), respectively. Also, the outcome in assay [13] was inactive.

Take `COc1cccc(OC)c1OCCNCC1COc2ccccc2O1` (stereo not given): the Potency entry in assay [1], in assay [2], in [10], in assay [11], in assay [12] and in [14] was “inactive” each time. Besides, the Potency result in assay [15] is “inactive”. Besides, the Potency in assay [3] is 7.94 µM (active); in assay [7], 3.98 µM (active). Also, the outcome in assay [13] was inactive.

As to `Cc1ccc(O)c(N=Nc2ccccc2)n1`, the Potency result in [1], in [2], in assay [11], in [12], in assay [14] and in assay [15] was “inactive” each time. Moreover, the Potency in assay [3] is 11.2 µM (active); in [4] it was 12.6 µM (active); in [7], 10 µM (active). The outcome in assay [13] was inactive.

As for `COc1cccc(C(=O)NCCN2CCN(c3ccc(Cl)cc3)CC2)c1`, the Potency result in [1], in assay [2], in [4], in assay [6], in [8] and in assay [10] was “inactive” throughout. Moreover, the Potency result in [11], in [12], in assay [14] and in assay [15] was “inactive” throughout. For the same compound, the Potency in assay [7] is 14.1 µM (active). Also, in [13], the compound was classed as inactive.

For `COC1=C(OC)C(=O)c2ccccc2C1=O`, the Potency entry in assay [1], in assay [2], in assay [10], in assay [11] and in assay [14] was “inactive” each time. Further, the Potency in [3] was 8.91 µM (active); in [4], 10 µM (active); in assay [16], 10 µM (active); in assay [5], 11.2 µM (active); in assay [7], 11.2 µM (active); in assay [8], 11.2 µM (active).

As for `O=c1[nH]c2ccccc2n1CCCN1CCN(C(c2ccccc2)c2ccccc2)CC1`, the Potency result in [1], in [2] and in assay [11] was “inactive” each time. The Potency is 7.08 µM (active) in [3], 12.6 µM (active) in assay [4], 4.47 µM (active) in assay [7] and 14.1 µM (active) in assay [8].

Consider `O=Nc1ccc2oc(=O)ccc2c1`, for which the Potency result in assay [1], in assay [2] and in assay [11] was “inactive” in each case. Moreover, the Potency in [3] is 12.6 µM (active); in assay [16], 11.2 µM (active); in assay [8], 12.6 µM (active).

As to `O=C(O)c1cc([N+](=O)[O-])ccc1NCCCc1ccccc1`, the Potency entry in assay [1], in [2], in [4], in [16], in assay [6] and in assay [11] was “inactive” each time. Further, the Potency entry in assay [14] and in assay [15] was “inactive” each time. In addition, the call in [13] was inactive.

On to `COC(=O)c1c(C)[nH]c(C)c1C(=O)c1ccccc1Cc1ccccc1`, for which the Potency entry in assay [1], in assay [2], in assay [11], in assay [14] and in assay [15] was “inactive” each time. Also, the Potency was 7.94 µM (active) in assay [3]; 7.94 µM (active) in [4]; 8.91 µM (active) in [16]; 14.1 µM (active) in [5]; 8.91 µM (active) in assay [7]; 12.6 µM (active) in assay [8]. Also, the result in assay [13] was inactive.

As to `O=c1[nH]c2cc(C(F)(F)F)ccc2n1-c1cc(C(F)(F)F)ccc1O`, the Potency result in assay [1], in [2], in [11], in assay [14] and in assay [15] was “inactive” in each case. In addition, the Potency in [3] was 4.47 µM (active); in assay [4], 3.98 µM (active); in assay [5] it was 10 µM (active); in assay [6] it was 8.91 µM (active); in assay [7] it was 7.08 µM (active); in assay [8] it was 12.6 µM (active). Further, the call in assay [13] was inactive.

For `CCCCC/C=C\CC(O)/C=C/c1cccc(CC(O)CCCCO)n1` (stereo not given), the Potency entry in assay [1], in assay [2], in assay [6], in assay [10], in assay [11] and in [12] was “inactive” in each case. Further, the Potency result in assay [14] and in assay [15] was “inactive” each time. The Potency in assay [16] was 14.1 µM (active). Also, the outcome in [13] was inactive.
